Screen size: about 370,000 compounds; about 1,100 (0.3%) were called active. The sample holds actives, similar compounds and a random draw of the others, so the mix is not that of the screen. No stated cut-off is given here; in the data, active means inhibition above about 13%; inactive means the rest.
What follows are compounds tested against Methyl-CpG-binding domain protein 2 (Homo sapiens) (UniProt Q9UBB5) (assay: MBD2-DBD methyl-oligonucleotide interaction blockers – biochemical, TR-FRET, DNA-binding domain, human, primary screen (AID 686964)). Conditions: MBD2 binding to methylated oligonucleotide, at 4.4 µM, stronger effect = higher value.
Chain of Methyl-CpG-binding domain protein 2 (Homo sapiens) (Q9UBB5 whole entry, looked up, the tested form may be a part): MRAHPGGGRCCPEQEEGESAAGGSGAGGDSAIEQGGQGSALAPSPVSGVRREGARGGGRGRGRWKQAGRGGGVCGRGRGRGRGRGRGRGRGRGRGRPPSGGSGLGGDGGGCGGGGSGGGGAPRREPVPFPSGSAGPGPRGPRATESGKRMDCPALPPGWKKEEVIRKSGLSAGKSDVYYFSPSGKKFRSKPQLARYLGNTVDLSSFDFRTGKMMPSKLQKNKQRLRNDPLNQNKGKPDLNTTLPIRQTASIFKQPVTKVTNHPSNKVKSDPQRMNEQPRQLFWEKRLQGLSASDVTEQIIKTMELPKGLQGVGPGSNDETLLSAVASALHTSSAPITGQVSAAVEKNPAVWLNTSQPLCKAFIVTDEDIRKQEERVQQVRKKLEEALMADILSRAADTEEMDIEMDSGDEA

inhibition, active:
CCOc1cc(N2CCOCC2)c(OCC)cc1NC(=O)c1cc(C)nc2ccccc12 13.2%
Cc1c(NS(=O)(=O)c2cc(C(=O)NCCc3ccc(F)cc3)cc(Cl)c2Cl)c(=O)n(-c2ccccc2)n1C 26.3%
COC(=O)c1ccc(CSc2nncn2N)cc1 48.3%
CCOC(=O)c1sc(NC(=O)CCN2CCOCC2)c(C(=O)OCC)c1C 28.4%
COC(=O)c1ccc2nc(-c3cccc(Br)c3)c(Cc3ccc(OC)cc3C)n2c1 14.9%
CCN(CC)CCOc1ccc2c(c1)C(=NNC(=O)c1ccccn1)c1cc(OCCN(CC)CC)ccc1-2 109%
Nc1ccccc1C(=O)NC1CCCCNC1=O (stereo not drawn) 16.1%
COc1ccc(-n2cc(-c3ccccc3)c3c(=S)nc[nH]c32)cc1 14%

inhibition, inactive:
CSc1ccc(CNCCN2CCOCC2)cc1 2.47%
CCC(C)n1[nH]c(=O)c2c(C)cc(C)nc21 (stereo not drawn) -4.79%
COC(=O)[C@]12C[C@H](CC(=O)NCc3ccccc3)C(=O)N(CCc3ccc(OC)c(OC)c3)C1=C[C@H](C(C)(C)C)O[C@@H]2C 1.88%
Cc1ccc(S(=O)(=O)NCCSC(C)(C)C)cc1 0.35%
COc1ccc(OCCCC(=O)Nc2cccc(S(=O)(=O)N3CCCCCC3)c2)cc1 -2.96%
CC(C)CC(COCc1ccc(Cl)cc1)N1CCN(C(=O)c2ccc(C(F)(F)F)cc2)CCC1=O (stereo not drawn) 4.33%
CCCC(C(=O)OCCN(CC)CC)(c1ccccc1)c1ccccc1 0.72%
O=C(CCCCCN1C(=O)C2C3C=CC(C3)C2C1=O)Nc1ccccn1 (stereo not drawn) -4.13%
COc1cccc(CNC(=O)CNS(=O)(=O)c2ccc3nc(C)sc3c2)c1OC 3.15%
O=C(c1c[nH]c2ccccc12)N1CCC(Oc2cccnc2)CC1 -6.13%
Cc1cccc(N2CCN(Cc3c(C)n(C)n(-c4ccccc4)c3=O)CC2)c1C 1.05%
CCOC(=O)N1CCN(C(=O)C[C@@H]2C(=O)N(CCc3ccc(Cl)cc3)C3=CCCC[C@]32C(=O)OCC)CC1 -2%
O=C(Cc1ccc(Br)cc1)NCCN1CCOCC1 -0.23%
CN(CCc1ccccc1)C(=O)Cn1nc(-c2ccccc2)ccc1=O -0.03%
COc1ccc2c(CC(=O)NNC(=O)c3ccccc3F)coc2c1 -1.98%
Cn1cnnc1Sc1ccc(CN2CCN(C3CCCC3)C(CCO)C2)o1 (stereo not drawn) -4.49%
Cc1ccc(OCc2nnc(SC/C=C/c3ccccc3)n2Cc2ccco2)cc1 -3.87%
O=S(=O)(NCC1CCCO1)c1cnc(Cl)c(Cl)c1 (stereo not drawn) 4.2%
Cc1ccc(-c2noc(CCC(=O)Nc3ccccc3N3CCN(C)CC3)n2)cc1 -4.01%
CCc1noc(C)c1C(=O)N1CCN(S(=O)(=O)c2cccc(C(F)(F)F)c2)CC1 -5.25%
CC(=O)c1ccc(OCC(=O)N(C)C2CCS(=O)(=O)C2)cc1 (stereo not drawn) 1.21%
CN[C@H]1C[C@H]2c3cc(N4CCOCC4)ccc3CCN2C[C@H]1[C@H](C)O -5.62%
COc1ccccc1C(=O)NC1CCCCN(C(C)C)C1=O (stereo not drawn) 6.15%
COC(=O)[C@]12C[C@H](CC(=O)NCc3ccc(OC)c(OC)c3)C(=O)N(Cc3ccccc3)C1=C[C@H](C(C)C)O[C@@H]2C1CC1 -2.93%
CCn1c2ccccc2c2cc(NC(=O)CSc3nnc(-c4ccccc4)n3-c3ccc(C)cc3)ccc21 1.63%
Cc1cc(C)c2nc(-c3cccnc3)cc(C(=O)Nc3ccc(S(=O)(=O)Nc4onc(C)c4C)cc3)c2c1 -1.74%
CCOc1cc(NC(=O)c2ccccc2C(=O)O)c(OCC)cc1NC(=O)c1ccccc1F 0.6%
CCOC(=O)C1CCCN(C(=O)c2ccc(C)c(F)c2)CC1 (stereo not drawn) -3.99%
C[C@H](O)[C@@H]1C(=O)N2CCc3c([nH]c4c(-c5ccc6c(c5)OCO6)cccc34)[C@@H]2C[C@@H]1N(C)C(=O)c1ccco1 -2.04%
CN1C(=O)CN2CCc3ccccc3C2c2cc(Cl)ccc21 (stereo not drawn) -5.25%
CN1[C@H](Cc2ccccc2)COc2cccc(N3CCSCC3)c2S1(=O)=O 3.96%
O=C(c1ccc(C(F)(F)F)cc1)N1CCC(=O)N([C@H](COCc2ccccc2)Cc2ccccc2)CC1 3%
CCOc1ccc(S(=O)(=O)N2CCC(C(=O)NCc3ccccn3)CC2)cc1Cl -0.81%
CCOC(=O)c1c(NC(=O)CCCN2CCOCC2)sc2c1CC(C)(C)OC2 0.1%
COc1ccc(S(=O)(=O)N2CCOCC2)cc1NC(=O)c1ccc(OCC(C)C)c(OC)c1 0.42%
